HPGD block – inhibitors of human 15-hydroxyprostaglandin dehydrogenase (HPGD). Potency, µM, without a hit: at the highest dose activity change, negative = inhibition, actives largely listed as inhibitors. purified HPGD, NADH fluorescence kinetic, PGE2 substrate. 150,000 tested, 4.3% active. P15428. AID 894; active = well fitted inhibition curve with a large enough effect, not every such curve was filed as active; inconclusive = small, poorly fitted or top-dose-only effect, or another doubt; inactive = no such curve, though single readings can be large or run the other way; note: potency is the fitted concentration of half-maximal effect
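NADH formation kinetics: reaction with 30 uM PGE2 and 1 mM NAD+ (final), 20 nM enzyme, Tris-HCl pH 8 with Tween 20, after 15 min compound preincubation at room temperature. Fluorescence change, last versus first of five reads.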
IMPase Li cell – cell-permeable IMPase inhibitors with lithium potentiation; Potency, µM (doses to about 59.4 µM), for the others: at the highest dose activity, negative = IMPase inhibition, hits mostly inhibitors; AID 1457; 210,000 tested, 0.35% active; CHO-M1 cells, IP1 TR-FRET (IP-One), carbachol + lithium;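 note: IP1 builds up when IMPase is blocked and the TR-FRET signal falls; potency is the fitted concentration of half-maximal effect; plate controls were basal vehicle for no effect and high inhibitor control for full effect; nearly all actives have a fitted effect of over 50% in size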
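IP1 accumulation measured by competitive TR-FRET in lysed CHO-M1 cells after 30 min compound exposure at 37C, with a small lithium addition to potentiate weak responses. Hill-equation AC50 from ratio and donor-channel data.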
PNC inhibitor – blocks assembly of the perinucleolar compartment; PC3M PTB-GFP, PNC prevalence imaging, 16 h; hits give low values; activity change (PNC), negative = inhibition, % at 10 µM; 140,000 tested, 3.1% active; AID 2417;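 active = readout at or below -70, meaning at least 70% loss of cells showing the perinucleolar compartment, a nuclear body marking cancer cells; inconclusive = readout between -30 and a set limit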;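 note: plate controls were DMSO wells for no effect and camptothecin positive control wells for full effect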
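PC3M cells stably expressing PTB-GFP, 750–1000 cells/well, treated 16 h at 37 °C with compound (23 nl of library stock), in duplicate. After paraformaldehyde fixation and Hoechst stain, imaged at 20x; PNC prevalence scored by image analysis.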
ALDH1A1 block – ALDH1A1 (human) enzyme inhibition. P00352. Purified ALDH1A1, NADH fluorescence, propionaldehyde substrate. Potency, µM (doses to about 75.3 µM), without a hit: top-dose activity, negative = inhibition, hits mostly inhibitors. 220,000 tested, 7.3% active. AID 1030; active = well fitted inhibition curve with a large enough effect, not every such curve was filed as active; inconclusive = small, poorly fitted or top-dose-only effect, or another doubt; inactive = no such curve, though single readings can be large or run the other way;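 note: potency is the fitted concentration of half-maximal effect; plate controls were no enzyme wells and a reference inhibitor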
Target sequence (P00352 whole entry, looked up): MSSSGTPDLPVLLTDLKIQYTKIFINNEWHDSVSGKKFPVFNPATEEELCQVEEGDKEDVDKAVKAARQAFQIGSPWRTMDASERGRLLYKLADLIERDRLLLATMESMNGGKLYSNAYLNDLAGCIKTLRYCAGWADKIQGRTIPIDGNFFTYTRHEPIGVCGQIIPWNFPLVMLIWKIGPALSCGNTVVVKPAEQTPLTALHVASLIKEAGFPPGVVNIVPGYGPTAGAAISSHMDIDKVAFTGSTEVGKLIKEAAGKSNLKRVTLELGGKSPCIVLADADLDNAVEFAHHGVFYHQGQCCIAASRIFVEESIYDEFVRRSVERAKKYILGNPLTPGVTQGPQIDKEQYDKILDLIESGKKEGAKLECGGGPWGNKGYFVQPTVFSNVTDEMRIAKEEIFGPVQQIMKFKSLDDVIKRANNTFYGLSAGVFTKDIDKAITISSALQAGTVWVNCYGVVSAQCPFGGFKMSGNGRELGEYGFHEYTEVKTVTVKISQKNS
NPSR antagonist – neuropeptide S receptor (human) antagonism, cAMP | AID 1461 | 220,000 tested, 1% active | Q6W5P4 | Potency, µM (series often up to 38.3 µM), inactives show at the top dose activity change, negative = inhibition, most hits filed as inhibitors | CHO-NPSR cells, cAMP TR-FRET, antagonist mode; note: potency is the fitted concentration of half-maximal effect; nearly all actives have a fitted effect of over 50% in size
IMPase cell inh – membrane-permeable compound that blocks inositol monophosphatase | P97697 | AID 901 | CHO-M1 cells, IP1 accumulation, HTRF TR-FRET ratio | inhibition (IP1 accumulation), % at 46.1 µM | 120,000 tested, under 10 active; active = well fitted curve in the direction sought with a large enough effect in the signal ratio, not every such curve was filed as active; inconclusive = small, poorly fitted or top-dose-only effect, or a change in a side signal; inactive = no such curve, though single readings can be large or run the other way; the % refers to the signal ratio;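 note: cells stimulated with carbachol in lithium chloride buffer; plate controls were DMSO basal wells for no effect and reference inhibitor wells for full effect; higher means more IMPase inhibition seen as more IP1 and lower FRET ratio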
Target sequence (P97697 whole entry, looked up): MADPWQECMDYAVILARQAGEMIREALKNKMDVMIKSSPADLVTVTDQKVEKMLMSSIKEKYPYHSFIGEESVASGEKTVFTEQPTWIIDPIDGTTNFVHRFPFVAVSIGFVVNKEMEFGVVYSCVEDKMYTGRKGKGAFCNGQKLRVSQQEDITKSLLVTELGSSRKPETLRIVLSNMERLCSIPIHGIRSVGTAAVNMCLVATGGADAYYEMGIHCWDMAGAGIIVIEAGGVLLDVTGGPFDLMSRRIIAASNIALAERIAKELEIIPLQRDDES
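Carbachol-driven Gq signalling in CHO-M1 cells (2000/well) generates IP1. Compounds that block IMPase raise IP1 and so reduce the FRET signal from Eu-anti-IP1 and d2-IP1 after a 10 min room-temperature lysis.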
Starred values were filed as active, the others as inactive; ? = inconclusive; . = no result shown; ! = a repeat was not active; [ ] = dose if it differs, or a comment. Hits are enriched below; roughly 11% of the tested compounds scored in any of these assays. Unless noted, calls come from the whole dose curve; as a rule, active = well fitted curve in the direction sought with a large enough effect; inconclusive = small, poorly fitted or top-dose-only effect, or another doubt; inactive = no such curve, though single readings can be large; an effect the other way counts as inactive or inconclusive. Unless noted, % is set by controls: 0 for no effect and ±100 for the full control effect.

SMILES | HPGD block | IMPase Li cell | PNC inhibitor | ALDH1A1 block | NPSR antagonist | IMPase cell inh
CC1(C)CN=C(NCc2ccccc2Cl)S1 | -6% | 44%[38.3 µM] | 7 | 9% | -1%[46.1 µM] | 7
FC(F)(F)c1ccc2c(c1)ncn2C1CCN(Cc2nnnn2C2CCCCC2)CC1 | ? | 15%[38.3 µM] | -100* | 0.56µM* | ? | 12
CCOC(=O)C1CCN(/C=C2/C(=O)NC(=O)N(Cc3ccco3)C2=O)CC1 | -14% | 0%[38.3 µM] | ? | 3.5µM* | 0%[46.1 µM] | 2
Cc1ccc(C(=O)C2CN(C)CC2C(=O)c2ccc(C)cc2)cc1 (stereo unspecified) | -5% | -1%[38.3 µM] | 29 | 0% | -7%[46.1 µM] | 6
Cc1cc(S(=O)(=O)NC(C)C)ccc1OCC(=O)N1CCN(Cc2ccc3c(c2)OCO3)CC1 | -9% | 16%[38.3 µM] | -27 | 19% | -5%[46.1 µM] | -4
NC(N)=Nc1ccc2[nH]c3c(c2c1)C[C@]1(O)[C@@H]2Cc4ccc(O)c5c4[C@]1(CCN2CC1CC1)[C@@H]3O5 | -14% | 26% | . | 25µM* | . | 9
CC1CCN(C(=O)CCl)CC1 | 4% | 3% | -24 | 0.35µM* | 10% | .
O=C(CNC(=O)c1ccc(Br)cc1)NCC(=O)OCC(=O)c1ccc([N+](=O)[O-])cc1 | -8% | -6% | 9 | 1µM* | 14% | .
CC(C)(C)c1[nH]nc2c1C(c1ccoc1)C(C#N)=C(N)O2 (stereo unspecified) | -17% | 30%[38.3 µM] | -22 | 16µM* | 3%[46.1 µM] | 2
CCCCC[C@@H](/C=C/C=C\CCCCCCCCCC(=O)O)OO | -5% | 12% | . | 0% | . | .
O=[N+]([O-])c1c(Cl)c(Cl)cc(Cl)c1Cl | -1% | -10% | . | -5% | . | .
Nc1ccc([As](=O)(O)O)cc1 | 1% | -2% | -15 | 5% | -11% | .
Oc1c(Br)c(Br)c(Br)c(Br)c1Br | 10µM* | 6% | . | ? | . | .
O=C(Cn1c2c(c(-c3ccccc3Cl)cc1=O)CCC2)N1CCC2(CC1)OCCO2 | ? | 5%[38.3 µM] | -95* | ? | -9%[46.1 µM] | 0
COc1cc([C@H]2c3cc4c(cc3[C@@H](O)[C@@H]3COC(=O)[C@H]23)OCO4)cc(OC)c1OC | 3% | -6% | . | -5%[20.9 µM] | . | -1[20.6 µM]
Cc1nonc1-c1nc(-c2nonc2N)n[nH]1 | 14µM* | -18%[38.3 µM] | -26 | -1% | 2%[7.67 µM] | 2
Cc1cc(C=C2C(=O)N(C)C(=O)N(C)C2=O)c(C)n1-c1ccccc1 | . | -1% | . | ? | 11% | .
C=CCN1C(=O)/C(=C/c2cc(C)n(-c3cccnc3)c2C)C(=O)NC1=S | 10µM* | 5% | 39 | ? | -15% | .
O=C(CCl)c1ccccc1 | -7% | 23% | . | 0.079µM* | . | .
CN(C)c1ccc(P(=O)(Nc2ccc([N+](=O)[O-])cc2)N2CCOCC2)c(NC(=O)c2cccs2)c1 (stereo unspecified) | ? | 8% | -80* | -6% | -7% | 1
N#CCCC#N | -10% | -8% | . | 28µM* | . | .
O=Cc1ccccc1 | -9% | 8% | . | 3.2µM* | . | .
C=CCn1c(O)c(C(CC)=NCc2cc(OC)cc(OC)c2)c(=O)[nH]c1=O | -9% | 21%[38.3 µM] | -30 | ? | -10%[46.1 µM] | 1[1.84 µM]
Oc1ccc(Cl)cc1Sc1cc(Cl)ccc1O | 2.5µM* | -5% | . | ? | . | .
COc1ccc(N/N=C/c2c(O)n(-c3ccc(C)c(C)c3)c(=O)[nH]c2=O)cc1 | ? | 13% | 51 | 1.6µM* | -10% | .
SMILES | HPGD block | IMPase Li cell | PNC inhibitor | ALDH1A1 block | NPSR antagonist | IMPase cell inh
CCCCC/C=C\C/C=C\C/C=C\C/C=C\CCCC(=O)NCCCC(=O)O | -14% | -6% | . | -1% | . | .
CC[N+](=O)[O-] | -5% | -9% | . | 5% | . | .
O=C(O)c1ccccc1C(=O)O | -11% | 13% | . | 28µM* | . | .
N#CC(C#N)=Cc1ccc([N+](=O)[O-])c(O)c1 | 16µM* | 12% | . | 16µM* | -2%[46.1 µM] | 2
[Cl-].[Cl-].[Hg+2] | 0.1µM* | 28% | . | 0.14µM* | . | .
CN1CCN(c2ncnc(Cl)c2N)CC1 | . | 6% | . | 6% | 12% | .
C/C=C(/C)C(=O)O[C@H]1C(C)=C2[C@H]([C@@H]1OC(=O)CCCCCCC)[C@@](C)(OC(C)=O)C[C@H](OC(=O)CCC)[C@@]1(O)[C@H]2OC(=O)[C@@]1(C)O | ? | 5% | . | -13% | . | .
Cc1ccc2cc(C=C(C#N)C#N)c(Cl)nc2c1 | -20% | -4% | -26 | -79% | -45% | .
COc1ccc(CN2C(=O)NC(=O)/C(=C\c3cccc(OC)c3OC)C2=O)cc1 | . | 4% | . | ? | -39% | .
O=[N+]([O-])c1ccc(Cl)cc1 | -4% | -6% | . | 4% | . | .
CCn1c(C)cc(/C=C2\C(=O)NC(=O)N(c3ccccc3C)C2=O)c1C | . | -1% | . | -13% | -18% | .
O=NN(CCCl)C(=O)NCCCl | -4% | -13% | . | 3.2µM*! | 8%[46.1 µM] | -2
CCn1c(O)c(C=Nc2ccc(S(N)(=O)=O)cc2)c(=O)n(CC)c1=S | -17% | -6% | ? | ? | -37% | .
COc1cc(CCN)ccc1O | -16% | 6% | . | -7% | -2%[46.1 µM] | 1
O=C1NC(=O)C(=Cc2cc(Cl)ccc2OCc2ccc(C(=O)O)cc2)C(=O)N1 | . | -3% | . | 3% | -10% | .
O=c1[nH]c(=S)n(Cc2ccco2)c(O)c1C=NCc1cccs1 | 25µM* | -1%[38.3 µM] | -16 | 7.9µM* | 7%[46.1 µM] | 6
Cc1ccccc1-n1c(/C=C/c2c(C)[nH]c3ccccc23)nc2ccccc2c1=O | . | . | . | . | . | -1
COc1ccc(CCNCc2ccncc2)cc1 | 4% | 37%[38.3 µM] | -3 | 22µM* | 5%[46.1 µM] | 3
COc1ccc2o/c(=N\O)c(C(=O)Nc3ccc(C)cc3)cc2c1 | . | 8% | . | ? | 37% | .
CCOC(=O)c1ccc2c(c1)n(Cc1ccccc1)c(C)[n+]2CC | . | 12% | . | 0% | 10% | .
C[C@@H]1O[C@@H](O[C@H]2C[C@@H](O)[C@]3(CO)[C@H]4[C@H](O)C[C@]5(C)[C@@H]([C@@H]6COC(=O)C6)CC[C@]5(O)[C@@H]4CC[C@]3(O)C2)[C@H](O)[C@H](O)[C@H]1O | -7% | 4% | . | 12% | 0%[46.1 µM] | .
c1ccc(-c2cc3c(nc2-c2ccccc2)CCNC3)cc1 | . | . | . | 1%[13.5 µM] | . | .
O=C1NC(=O)N(c2ccc3c(c2)OCO3)C(=O)/C1=C/c1ccc(N2CCCC2)o1 | -11% | 6% | 1 | -3% | -19% | .
COc1ccc(C(=O)CC2(CC(=O)c3ccc(OC)cc3)C(=O)N(C)C(=O)N(C)C2=O)cc1 | -13% | 11%[38.3 µM] | 10 | 6% | -15%[46.1 µM] | -7
C=C(c1ccccc1)P(=O)(O)O | -4% | -5% | -113* | 13% | 25% | .
